# Results filed as inconclusive are left out. Active and inactive are the calls of the source. Calls follow the shape of the full dose curve.
# Tests used:
# [1] = Confirmatory qHTS to identify inhibitors of SARS-CoV-2 cell entry (AID 1645844); also: nearly all actives have a fitted effect of over 45% in size
# Summary of the method: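 HEK293-ACE2 cells (Expi293F stably expressing human ACE2) were pretreated with compounds for 1 hr at 37C, then infected with MLV-based particles carrying Wuhan-Hu-1 spike (C-terminal 19-aa truncation). Luciferase luminescence read after 48 hr; normalized to spike PP (100%) and bald PP (0%).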
# [2] = VSVG counterscreen qHTS to identify inhibitors of SARS-CoV-2 cell entry (AID 1645847); also: nearly all actives have a fitted effect of over 65% in size; as to activity change, negative = inhibition: % is scaled to controls: 0 for no effect and ±100 for the full control effect
# Summary of the method: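 Luminescence from a luciferase reporter, normalised to bald particle and VSV-G pseudotyped particle wells, is the read-out. Cells are HEK293 expressing human ACE2, exposed to compound 1 h before a 48 h particle infection at 37 °C.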
# [3] = Cytotoxicity counterscreen for inhibitors of SARS-CoV-2 cell entry (AID 1645845); conditions: outcome: dose series up to 57.1 µM unless noted; also: nearly all actives have a fitted effect of over 50% in size
# Summary of the method: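 Expi293F/hACE2 cells seeded overnight; cpd pin-transferred in DMSO, 1 h preincubation, + media, 48 h 37 C 5% CO2; ATPLite 1step luminescence; normalized to cells and no cells.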
# [4] = Primary qHTS to identify inhibitors of SARS-CoV-2 cell entry (AID 1645846); conditions: SARS-CoV-2 pseudovirus cell entry assay, luminescence; activity change, negative = inhibition: at 57.1 µM (top of the series) unless noted; also: nearly all actives have a fitted effect of over 45% in size
# Summary of the method: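 Inhibition of spike-mediated entry was scored in human ACE2-transfected Expi293F cells. Particles were MLV-pseudotyped with Wuhan-Hu-1 S carrying a 19-aa C-terminal deletion; signal was luciferase after two days, scaled between spike PP and fusion-protein-free PP.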
# Potency is read from the fitted curve at half-maximal effect.
structure (smiles),measurement,setting,value
CCN(CCCOc1ccc2c(Nc3cc(CC(=O)Nc4cccc(F)c4)[nH]n3)ncnc2c1)CCOP(=O)(O)O,Potency,[1],34.1 nM (active)
same,Potency,[2],76.4 nM (active)
CCC1CCCCN1C(=O)n1ncc(C(O)(c2ccccc2)c2ccccc2)n1 (centres undefined),Potency,[3],11200 nM (active)
O=c1c(-n2ccnn2)c[nH]n1-c1cc(N2CCOCC2)ncn1,Potency,[1],4820 nM (active)
same,Potency,[4],7080 nM (active)
same,Potency,[2],21500 nM (active)
CC(=O)N1CCN(CCOc2ccc(C3CCN(C4=Nn5c(nnc5C(F)(F)F)CC4)CC3)cc2)CC1,Potency,[1],19200 nM (active)
same,Potency,[3],inactive
same,"activity change, negative = inhibition",[4],-91.8%
same,Potency,[2],19200 nM (active)
NC(=O)c1ccccc1Nc1ccnc(Nc2cccc(O)c2)n1,Potency,[1],9610 nM (active)
same,Potency,[4],8910 nM (active)
same,Potency,[2],7640 nM (active)
CN[C@H]1CN(c2ccc3c(=O)c(C(=O)O)cn(-c4nccs4)c3n2)C[C@@H]1OC,Potency,[1],555 nM (active)
same,Potency,[2],622 nM (active)
COc1ccc2[nH]c3c(c2c1)CCN[C@]31CS[C@@H]2c3c(OC(C)=O)c(C)c4c(c3[C@H](COC1=O)N1[C@@H]2[C@H]2c3c(cc(C)c(OC)c3O)C[C@@H]([C@@H]1O)N2C)OCO4,Potency,[1],4.4 nM (active)
same,Potency,[4],631 nM (active)
same,Potency,[2],3.5 nM (active)
N#Cc1cccnc1N1CCN(C(=O)c2cccc(Cc3n[nH]c(=O)c4ccccc34)c2)CC1,Potency,[1],68.1 nM (active)
same,"activity change, negative = inhibition",[4],-93.1%
same,Potency,[2],60.7 nM (active)
CS(=O)(=O)N1CCC(NC(=O)c2[nH]ncc2NC(=O)c2c(Cl)cccc2Cl)CC1,Potency,[1],34.1 nM (active)
same,"activity change, negative = inhibition",[4],-94.8%
same,Potency,[2],96.1 nM (active)
CC#CC(=O)N1CC[C@@H](n2c(=O)n(-c3ccc(Oc4ccccc4)cc3)c3c(N)ncnc32)C1,Potency,[1],21500 nM (active)
same,"activity change, negative = inhibition",[4],-99%
CC[C@]1(O)CC2CN(CCc3c([nH]c4ccccc34)[C@@](C(=O)OC)(c3cc4c(cc3OC)N(C)[C@H]3[C@@](O)(C(=O)OC)[C@H](OC(C)=O)[C@]5(CC)C=CCN6CC[C@]43[C@@H]65)C2)C1 (some centres undefined),Potency,[1],4.3 nM (active)
same,Potency,[2],38.3 nM (active)
CC/C(=C(/c1ccc(O)cc1)c1ccc(OCCNC)cc1)c1ccccc1,Potency,[1],17100 nM (active)
same,"activity change, negative = inhibition",[4],-36.5%
same,Potency,[2],24100 nM (active)
C[C@@]1(c2ncncc2F)NC(=O)c2cc(-c3cn[nH]c3)ccc21,Potency,[1],3040 nM (active)
same,Potency,[3],inactive
same,Potency,[2],4820 nM (active)
O=C(/C=C/N1C[C@H]2C[C@@H]1CN2c1ccccn1)c1ccccc1O,Potency,[3],inactive
COc1cc2c3c(n(CCCn4ccnc4)c(=O)c2cc1OC)-c1cc2c(cc1C3=O)OCO2,Potency,[1],48.2 nM (active)
same,Potency,[3],inactive
same,"activity change, negative = inhibition",[4],-94.4%
same,Potency,[2],60.7 nM (active)
CCNC(=O)Nc1ccc(-c2nc3c(c(N4CCOC[C@@H]4C)n2)CCN(C2COC2)C3)cc1,Potency,[1],12100 nM (active)
same,Potency,[4],10000 nM (active)
O=c1[nH]c([C@@H]2CCCN2)nc2c1oc1ccc(Cl)cc12,Potency,[1],5410 nM (active)
same,Potency,[3],inactive
same,Potency,[2],7640 nM (active)
C=CC(=O)N[C@H]1CN(c2nc(Nc3cn(C)nc3OC)c3ncn(C)c3n2)C[C@@H]1F,Potency,[1],inactive
same,Potency,[3],inactive
same,Potency,[2],inactive
CC(C)c1cc(CNc2nc(Nc3cc(C4CC4)[nH]n3)cc(N3CCN(C)CC3)n2)on1,Potency,[1],215 nM (active)
same,Potency,[4],2510 nM (active)
same,Potency,[2],541 nM (active)
NC(=O)/C(=C/n1cnc(-c2cc(C(F)(F)F)cc(C(F)(F)F)c2)n1)c1cncnc1,Potency,[1],607 nM (active)
same,Potency,[3],inactive
same,Potency,[2],108 nM (active)
c1cc(Nc2cc(C3CC3)[nH]n2)nc(Nc2ccc3nc[nH]c3c2)n1,Potency,[1],192 nM (active)
same,"activity change, negative = inhibition",[4],-94.9%
same,Potency,[2],242 nM (active)
COc1ccc(S(=O)(=O)N2CCc3cccc(-c4ccncc4)c32)cc1,Potency,[1],961 nM (active)
same,Potency,[2],1520 nM (active)
O=C(CCCCCCC(=O)N/N=C/c1ccc(N(c2ccccc2)c2ccccc2)cc1)NO,Potency,[1],8790 nM (active)
same,Potency,[4],3160 nM (active)
same,Potency,[2],7840 nM (active)
Cc1nnc(C[C@@H]2C=C(c3ccc(Cl)cc3)c3ccccc3-n3c(C)nnc32)o1,Potency,[1],inactive
same,Potency,[2],9610 nM (active)
O=C(Nc1ccnc(NC(=O)C2CC2)c1)c1c(Cl)cccc1Cl,Potency,[1],1920 nM (active)
same,"activity change, negative = inhibition",[4],-97%
same,Potency,[2],2710 nM (active)
CCc1cc(C(N)=O)ccc1-n1nc(C(C)C)c2c(-n3cnc(-c4cnn(C)c4)c3)ccnc21,Potency,[1],10800 nM (active)
same,Potency,[2],3040 nM (active)
CC[C@]12C=CCN3CC[C@@]4(c5cc([C@@]6(C(=O)OC)C[C@H]7C[C@@H](C(C)(F)F)CN(Cc8c6[nH]c6ccccc86)C7)c(OC)cc5N(C)[C@H]4[C@@](O)(C(=O)OC)[C@@H]1OC(C)=O)[C@@H]32,Potency,[1],359 nM (active)
same,"activity change, negative = inhibition",[4],-76.7% [at 19 µM]
same,Potency,[2],127 nM (active)
COCCNCc1ccc(-c2cc3nccc(Oc4ccc(NC(=S)NC(=O)Cc5ccc(F)cc5)cc4F)c3s2)nc1,Potency,[1],3830 nM (active)
same,Potency,[2],1360 nM (active)
CC(=O)N[C@H]1[C@H](O[C@@H]2c3ccc(c(Cl)c3)Oc3cc4cc(c3O[C@@H]3O[C@H](CO)[C@@H](O)[C@H](O)[C@H]3NC(=O)CCCCCCCC(C)C)Oc3ccc(cc3Cl)C[C@H]3NC(=O)[C@H](N)c5ccc(O)c(c5)Oc5cc(O)cc(c5)[C@H](NC3=O)C(=O)N[C@H]4C(=O)N[C@H]3C(=O)N[C@@H]2C(=O)N[C@@H](C(=O)O)c2cc(O)cc(O[C@H]4O[C@H](CO)[C@@H](O)[C@H](O)[C@@H]4O)c2-c2cc3ccc2O)O[C@H](CO)[C@@H](O)[C@@H]1O,Potency,[3],inactive
same,"activity change, negative = inhibition",[4],-12.4%
COc1ccc(-n2cnc3cc(C(=O)N4CCCCC4)ccc32)cc1,Potency,[3],inactive
same,"activity change, negative = inhibition",[4],0.509%
Cn1cc(-c2ccc3c(c2)CCN3C(=O)Cc2cccc(C(F)(F)F)c2)c2c(N)ncnc21,Potency,[3],inactive
same,"activity change, negative = inhibition",[4],3.56%
Nc1nc(F)nc2c1ncn2C1OC(COP(=O)(O)O)C(O)C1O (centres undefined),Potency,[3],inactive
same,"activity change, negative = inhibition",[4],-9.43%
c1ccc(CNCc2ccc(CN3CCCNCCNCCCNCC3)cc2)nc1,Potency,[3],inactive
same,"activity change, negative = inhibition",[4],-7.13%
COC(=O)N1CC2(CC2)C[C@H](C(=O)NO)[C@H]1C(=O)N1CCN(c2ccccc2)CC1,Potency,[3],inactive
same,"activity change, negative = inhibition",[4],-12.3%
Nc1cc(COc2c(Cl)cc(C[C@H](N)C(=O)O)cc2Cl)c2oc(-c3ccccc3)nc2c1,Potency,[3],inactive
same,"activity change, negative = inhibition",[4],-18.9%
CNC(=O)[C@H]1O[C@@H](n2cnc3c(NCc4cccc(I)c4)nc(Cl)nc32)[C@H](O)[C@@H]1O,Potency,[3],inactive
same,Potency,[4],inactive
O=C(Nc1ccccc1)Nc1ccc(-c2ccc(C(=O)[C@@H]3CCC[C@H]3C(=O)O)cc2)cc1,Potency,[3],inactive
same,"activity change, negative = inhibition",[4],-45.3%
CC1c2cccc(O)c2C(O)=C2C(=O)C3(O)C(O)=C(C(N)=O)C(=O)C(N(C)C)C3C(O)C21 (centres undefined),Potency,[3],inactive
same,"activity change, negative = inhibition",[4],-15.9%
CC(=O)O/N=C1/C(c2c(O)[nH]c3cc(Br)ccc23)=Nc2ccccc21,Potency,[3],inactive
same,Potency,[4],inactive
O=c1oc2c(C3OCCCO3)c(O)ccc2c2c1CNCC2,Potency,[3],inactive
same,"activity change, negative = inhibition",[4],1.62%
NS(=O)(=O)Oc1ccc2c3c(c(=O)oc2c1)CCCCC3,Potency,[3],inactive
same,Potency,[4],inactive

# — PubChem BioAssay (NCATS)
